# PubChem BioAssay AID2599 (Sanford-Burnham Center for Chemical Genomics, 2010)
# About 5,800 (1.8%) of roughly 330,000 compounds were called active.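 The calls were made as follows: active = inhibition above about 50% at the single tested dose (limit read from the data); inactive = the rest.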 Shown is part of a subset that was picked to be rich in actives.
# Molecular target: Sentrin-specific protease 6 (Homo sapiens) (UniProt Q9GZR1)
# Assay: inhibition of human SENP6 catalytic domain – biochemical, luminescence, uHTS, primary screen (AID 2599);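 also: plate controls were DMSO wells with enzyme for no effect and DMSO wells lacking enzyme for full effect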
# Conditions: Recombinant SENP6 catalytic domain, aminoluciferin luminescence; at 10 µM; stronger effect = higher value
# Sentrin-specific protease 6 (Homo sapiens), sequence (Q9GZR1 628-1112 limits assumed): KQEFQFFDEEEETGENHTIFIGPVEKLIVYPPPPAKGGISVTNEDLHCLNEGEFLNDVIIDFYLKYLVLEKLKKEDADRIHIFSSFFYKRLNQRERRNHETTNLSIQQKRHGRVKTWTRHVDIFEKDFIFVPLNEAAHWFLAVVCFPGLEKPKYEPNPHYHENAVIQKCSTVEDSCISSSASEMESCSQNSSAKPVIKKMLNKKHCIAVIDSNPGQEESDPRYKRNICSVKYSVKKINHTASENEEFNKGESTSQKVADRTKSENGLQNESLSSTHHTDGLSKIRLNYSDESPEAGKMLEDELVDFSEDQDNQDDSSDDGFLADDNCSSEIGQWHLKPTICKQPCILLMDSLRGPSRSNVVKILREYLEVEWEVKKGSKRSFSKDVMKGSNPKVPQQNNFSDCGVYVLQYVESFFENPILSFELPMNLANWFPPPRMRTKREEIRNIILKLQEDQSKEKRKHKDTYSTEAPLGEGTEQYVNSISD
row,Compound,inhibition
1,O=C(Nc1cccc2ccccc12)N1CCC2(CC1)OCCO2,63.7% (active)
2,COc1ccc(NC(=O)N2CCC3(CC2)OCCO3)c(OC)c1,-19.7% (inactive)
3,C/C(=N/O)c1ccc2ccc3ccccc3c2c1,53.8% (active)
4,CC[N+](CC)(CC)CCCCCCCCCC[N+](CC)(CC)CC,-14.6% (inactive)
5,Cc1cc2ccccn2c1C(C[N+](=O)[O-])c1c(F)cccc1Cl (stereo not given),-24.7% (inactive)
6,CC(=O)N1CN2CN(C(C)=O)CC(C(=O)c3ccc(Br)cc3)(C2)C1,-9.66% (inactive)
7,CCOC(=O)c1c(N)n(Cc2ccccc2)c2nc3ccccc3nc12,29.7% (inactive)
8,O=C(c1cc(-c2ccncc2)nc2ccccc12)N1CCC2(CC1)OCCO2,5.91% (inactive)
9,C/C(CCc1c[nH]c2ccccc12)=N\O,-0.527% (inactive)
10,O=[N+]([O-])c1cnc2ccc3ccccc3c2c1,-4.31% (inactive)
11,O=C(NC(=S)N1C[C@H]2C[C@H](C1)c1cccc(=O)n1C2)c1ccc(F)cc1,0.817% (inactive)
12,O=c1[nH]c(=O)n(-c2ccc(F)cc2)c(O)c1C=NCCN1CCCCC1,-0.13% (inactive)
13,COc1cc(Cn2c(N)c(C(=O)NCc3ccco3)c3nc4ccccc4nc32)cc(OC)c1OC,83.6% (active)
14,CCCCCCCCCCCCn1ccc(=N)cc1,-35.7% (inactive)
15,CCOC(=O)c1c(N)n(CCN2CCOCC2)c2nc3ccccc3nc12,-28.7% (inactive)
